Measured values as given in PubChem BioAssay AID1259374 (The Scripps Research Institute Molecular Screening Center, 2018).
“And” between values parts separate entries of the source, which are not always exact repeats. Equal values may be shown once. Among all 650,000 compounds or so, about 5,900 (0.91%) were called active. No stated cut-off is given here; in the data, active means inhibition above about 50%; inactive means the rest. The sample as a whole holds a higher share of actives than the screen did. More than one record can exist for a structure, and the calls need not agree.

Molecular target: Microphthalmia-associated transcription factor (Homo sapiens) (UniProt O75030)
Sequence (O75030 whole entry, looked up): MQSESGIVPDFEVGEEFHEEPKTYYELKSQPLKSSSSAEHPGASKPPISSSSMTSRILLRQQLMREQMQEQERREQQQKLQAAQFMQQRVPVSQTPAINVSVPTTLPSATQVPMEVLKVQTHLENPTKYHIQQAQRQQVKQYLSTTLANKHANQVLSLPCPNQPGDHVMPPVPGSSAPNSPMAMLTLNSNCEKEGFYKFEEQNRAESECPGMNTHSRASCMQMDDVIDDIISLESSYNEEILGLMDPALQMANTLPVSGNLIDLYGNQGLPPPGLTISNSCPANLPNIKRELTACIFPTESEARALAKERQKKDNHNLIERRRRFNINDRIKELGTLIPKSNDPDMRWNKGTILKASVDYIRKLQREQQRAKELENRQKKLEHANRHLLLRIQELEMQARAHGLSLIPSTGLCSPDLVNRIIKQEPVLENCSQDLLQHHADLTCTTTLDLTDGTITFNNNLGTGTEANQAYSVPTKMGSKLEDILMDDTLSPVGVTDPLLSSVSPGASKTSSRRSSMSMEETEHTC
Assay: MITF inhibitors, primary screen, biochemical, AlphaScreen, human (AID 1259374);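 further: 0% = vehicle wells with protein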
Conditions: AlphaScreen MITF homodimerization, bead proximity signal; at 2.6 µM; stronger effect = higher value

Row | SMILES | inhibition
1 | O=C(NCc1ccc(Cl)cc1)C1CCN(c2nnnn2-c2ccccc2)CC1 | 5.24% (inactive)
2 | O=C(Nc1nc(-c2ccc(Br)cc2)cs1)N1CCOCC1 | 6.09% (inactive)
3 | CCOC(=O)C(CCOc1cccc(CC)c1)C(=O)OCC | -23.7% (inactive)
4 | CC(C)C(=O)NC(NC(=S)Nc1ccccc1C(=O)O)C(Cl)(Cl)Cl (stereo not drawn) | 9.89% (inactive)
5 | O=C1N=C(N2CCCC2)S/C1=C/c1ccc(-c2ccccc2[N+](=O)[O-])o1 | 18.4% (inactive)
6 | Cc1ccc(S(=O)(=O)N/N=C/c2cccnc2)cc1[N+](=O)[O-] | -30.1% (inactive)
7 | Cc1ccc(N2C(=O)NC(=O)/C(=C\c3ccc(I)o3)C2=O)cc1C | 41.7% (inactive)
8 | Cn1c(=O)c2c(nc(N3CCCCC3)n2CCNC2=NCCCCC2)n(C)c1=O | 0.31% (inactive)
9 | COc1cccc(/C=C(\C#N)c2nc3ccccc3[nH]2)c1OCc1ccc(Cl)cc1Cl | 52.7% (active)
10 | COC(=O)c1ccccc1S(=O)(=O)C1CCN(Cc2cccnc2)CC1 | 13.1% (inactive)
11 | CCOC(=O)c1sc(=S)n(-c2cccc(C(F)(F)F)c2)c1N | -1.48% (inactive)
12 | O=C(COc1ccc([N+](=O)[O-])cc1)Nc1ccc(Cl)cc1 | 12.6% (inactive)
13 | C[C@@H]1CN(Cc2nnnn2CC(=O)N2CCc3ccccc3C2)C[C@H](C)O1 | 12.1% (inactive)
14 | O=C(O)CCC(=O)Nc1ccc([N+](=O)[O-])cc1 | -7.16% (inactive)
15 | C=CCOc1ccc(/C=C2\SC(=S)NC2=O)cc1 | 12.6% (inactive)
16 | CCCCCOc1ccc(OC(=O)c2ccc(-c3ccc(CCC)cn3)cc2)cc1 | 57.3% (active)
17 | COc1cc(NC(C)C(=O)Nc2ccc(C(C)=O)cc2)cc(OC)c1 (stereo not drawn) | 0.12% (inactive)
18 | O=C1CCc2ccc(OCc3ccccc3F)cc21 | 12.2% (inactive)
19 | Cc1ccc(OCCCCNC(C)(C)C)cc1C | 1.35% (inactive)
20 | CC(C)n1cnc2c(NCc3ccccc3)nc(Nc3ccncn3)nc21 | 10% (inactive)

Row | SMILES | inhibition
21 | O=c1c2ccccc2ncn1CCCCOc1ccccc1F | 52.4% (active)
22 | Cc1ccc(NC(=O)CC[C@H]2CN(Cc3ccncc3)CC[C@H]2N2CCOCC2)cc1 | -7.04% (inactive)
23 | Clc1cccc(CN2CCN(C3CCCC3)CC2)c1 | 67.8% (active)
24 | CCN1CCN(CC(=O)N/N=C/c2cccc(Cl)c2)CC1 | 57.4% (active)
25 | Cc1ccc(CN2CCOCC2)c(C)c1 | -2.63% (inactive)
26 | CS(=O)(=O)Nc1ccc(C(=O)Nc2ccc(Br)c(Cl)c2)cc1 | 11.7% (inactive)
27 | CCOc1cccc(/C=N/NC(=O)c2ccc(C)nc2)c1O | 49.4% (inactive)
28 | CC1=CCC(C(=O)O)(C(=O)N/N=C/C2=C(O)CC(C)(C)CC2=O)CC1c1ccccc1 (stereo not drawn) | 45.2% (inactive)
29 | N#CC1=C(N)N(c2sc3c(c2C#N)CCCC3)C2=C(C(=O)CCC2)C1c1ccc(Br)s1 (stereo not drawn) | 13.4% (inactive)
30 | CN(C)CCCN(CCCN(C)C)Cc1ccc([N+](=O)[O-])cc1 | 37.3% (inactive)
31 | C=CCNC(=O)c1sc(=S)n2c1[nH]c(=O)c1ccc(C(=O)OC)cc12 | 1.34% (inactive)
32 | Cc1cc([N+](=O)[O-])cc2c1NC(C(=O)O)C1CC=CC21 (stereo not drawn) | 24.6% (inactive)
33 | COc1ccc(COCC(O)CNCC(C)(C)CN(C)C)cc1OC (stereo not drawn) | 69.4% (active)
34 | CCN(CC)C(=O)C1CCCN(Cc2ccccc2OC)C1 (stereo not drawn) | 16.3% (inactive)
35 | O=C(Nc1cccs1)N1CCC(Cn2c(COc3ccccc3)nc3ccccc32)CC1 | 12.3% (inactive)
36 | Fc1cccc(CN2CCN(C3CCC(c4ccccc4)CC3)CC2)c1 (stereo not drawn) | 54.9% (active)
37 | c1ccc(-c2ccccc2OCCCCNCCN2CCOCC2)cc1 | 11.5% (inactive)
38 | COc1ccccc1/C=C1\SC(=S)N(CCC(=O)Nc2nc(C)cs2)C1=O | 13.4% (inactive)
39 | CSc1ccc(CCNC(=O)c2cc3ccccn3n2)cc1 | -9.21% (inactive)
40 | O=C(O)CCCCCNC(=O)/C(=C\c1ccco1)NC(=O)c1ccccc1 | 52.3% (active)

Row | SMILES | inhibition
41 | Clc1ccc(CN2CCOCC2)c(Cl)c1 | 43.8% (inactive)
42 | OCCN1CCN(CC(O)COCCOc2ccc(Cl)cc2)CC1 (stereo not drawn) | -9.2% (inactive)
43 | O=S(=O)(c1cc(Br)ccc1Br)N1CCN(CCO)CC1 | 7.82% (inactive)
44 | C=CCn1c(C)cc(-c2csc(NC(=O)c3ccc([N+](=O)[O-])s3)n2)c1C | 5.62% (inactive)
45 | Cc1[nH]c2ccccc2c1CN1CCN(Cc2ccc3c(c2)OCO3)CC1 | 38.3% (inactive)
46 | Cc1cc(C(C)(C)C)ccc1OCCOCCNCCN | 5.37% (inactive)
47 | Cc1cc(N2CCOCC2)ccc1/C=C1\C(=O)NC(=S)N(c2ccccc2)C1=O | -14.9% (inactive)
48 | Cc1ccc(N(C(=O)C(C)Oc2ccccc2)C2C=CS(=O)(=O)C2)cc1 (stereo not drawn) | -4% (inactive)
49 | COc1ccc(C(=O)Nc2nc(C)c(C)s2)c(OC)c1 | 20.7% (inactive)
50 | Cc1noc(C)c1S(=O)(=O)N1CCN(Cc2nc3ccccc3n2C)CC1 | 8.13% (inactive)
51 | CNCC(O)c1ccc(O)c(O)c1 (stereo not drawn) | 83.8% (active) and -4.84% (inactive) and -7.17% (inactive)
52 | Cc1ccc(C23CC4CC(CC(C(=O)NCC(=O)NN)(C4)C2)C3)cc1 | -4.06% (inactive)
53 | CC(=O)NS(=O)(=O)c1ccc(-c2ccc(C=C(C#N)C#N)o2)cc1 | 64.8% (active)
54 | CCOC(=O)CSC1=Nc2ccccc2C2=NC(C(C)C)C(=O)N12 (stereo not drawn) | 1.69% (inactive)
55 | Cc1ccc(C2CC(c3ccc(Br)cc3)=NN2C(=O)CSc2nnc(CNC(=O)COc3ccccc3)n2C)cc1 (stereo not drawn) | -9.25% (inactive)
56 | CN(Cc1ccccc1)C(=O)CCC1CCN(C(=O)CCc2ccccn2)CC1 | -1.89% (inactive)
57 | CCN(CC(=O)NCc1ccc(Cl)cc1)Cn1nnc2ccccc21 | 85.1% (active)
58 | Cc1ccc(OCCCNCCN)c(Br)c1 | 5.41% (inactive)
